From PubChem BioAssay (NCATS)
A number with no mark means an inactive call. Records with an inconclusive call do not appear. Active and inactive are the calls of the source. Unless noted, the call rests on the fitted dose curve; in most records, active means well fitted curve in either direction with a large enough effect (not every such curve was filed as active); inconclusive means small, poorly fitted or top-dose-only effect, or another doubt; inactive means flat fitted curve, though single readings scatter.

Experiments:
[1] = target: Lysosomal acid glucosylceramidase (Homo sapiens) (UniProt P04062); assay: Glucocerebrosidase-p2 (AID 348; in the data active means potency below about 10 µM; further: potency means the concentration at half of the fitted maximal effect); settings: purified GBA, blue fluorogenic substrate, 40 min
Outline: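 Normal human glucocerebrosidase (0.2 nM) with blue fluorogenic substrate (80 uM final) in citrate/phosphate pH 5.9 with 10mM sodium taurocholate, 0.01% tween-20; 40 min RT, NaOH/glycine stop; fluorescence Ex 365/Em 440; AC50 from a titration from 0.6 nM upwards.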

[2] = target: Cytochrome P450 1A2 (Homo sapiens) (UniProt P05177); assay: p450-cyp1a2 (AID 410; calls by dose curve; further: potency means the concentration at half of the fitted maximal effect;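 on activity change, negative = inhibition: -100% = full effect of reference inhibitor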); settings: recombinant CYP1A2, luciferin-ME demethylation, luminescence; series mostly up to 57 µM
Outline: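 O-Demethylation of luciferin 6' methyl ether by human CYP1A2 is monitored as luciferase luminescence. Substrate sits at Km (100uM); enzyme is 20nM. Values are scaled to 57 uM furafylline as maximal inhibition.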

[3] = NFAT Signaling Pathway (AID 444); settings: Jurkat NFAT-bla M1, carbachol, beta-lactamase ratio, 5 h; at 7.69 µM (top of the series) unless noted;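 further: carbachol stimulus at about its EC50 of 1 µM final; on the % scale 0 is the no-effect control and ±100 the full control effect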
Outline: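 Jurkat cells carrying an NFAT-driven β-lactamase reporter and co-transfected muscarinic M1 receptor were treated with compound plus carbachol (1 uM final, an EC50 level) for 5 h at 37 °C. CCF4 loading followed for 1 h at RT; 460/530 nm ratio gave %activity.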

[4] = Stat Signaling Pathway (AID 446); settings: ME-180 SIE beta-lactamase reporter, IL-6 stimulated, 5 h; at 7.69 µM (top of the series) unless noted;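 further: ME-180 cervical cancer cells given 40 pM IL-6 alongside compound; SIE-controlled beta-lactamase reporter measured as 460/530 nm FRET emission ratio; on the % scale 0 is the no-effect control and ±100 the full control effect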
Outline: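 Overnight-plated ME-180 cells bearing a STAT Inducible Element beta-lactamase reporter; 5 h co-exposure to compound and 40 pM IL-6; values normalized to 300 pM IL-6 and 125 nM JAK inhibitor controls.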

[5] = target: Glucocorticoid receptor (Homo sapiens) (UniProt P04150); assay: GR-EFC Redistribution (AID 451; calls by dose curve; further: potency means the concentration at half of the fitted maximal effect); settings: CHO-K1 GR-EFC translocation, beta-gal luminescence, 2 h
Outline: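 CHO-K1 cells stably expressing nuclear-localized β-gal enzyme acceptor and GR fused C-terminally to the enzyme donor fragment; ligand-driven nuclear translocation restores β-gal by complementation. Compounds titrated up to 46 uM final, 2 h at 37 °C; luminescence read.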

[6] = target: Mitogen-activated protein kinase 10 (Mus musculus) (UniProt Q61831); assay: JNK3 AlphaScreen Assay (AID 530); settings: JNK3 lysate, c-Jun phosphorylation; series mostly up to 57.1 µM;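 further: kinase came from lysate of stimulated human HepG2 cells; signal reports phosphorylation of biotinylated GST-cJun 1-79 at Ser73 with 10 µM ATP; on the % scale 0 is the no-effect control and ±100 the full control effect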
Outline: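 Phosphorylation of biotinylated GST-cJun(1-79) at Ser73 is measured by AlphaScreen proximity luminescence. Enzyme is JNK3 in HepG2 lysates activated with interleukin-1beta and tumor necrosis factor alpha; ATP is 10 uM final.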

[7] = target: Cytochrome P450 3A4 (Homo sapiens) (UniProt P08684); assay: qHTS Assay for Inhibitors and Substrates of Cytochrome P450 3A4 (AID 884; active means well fitted curve in the direction sought with a large enough effect; an effect the other way counts as inactive or inconclusive; further: potency means the concentration at half of the fitted maximal effect; nearly all actives have a fitted effect of over 50% in size); settings: recombinant CYP3A4, Luciferin-PPXE luminescence; series mostly up to 57.1 µM
Outline: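 Luminescent readout of luciferin produced by CYP3A4 (20 nM) dealkylation of Luciferin-PPXE, 25 uM (its KM). NADPH-driven reaction ran 60 min at RT after 10 min compound preincubation; data scaled to 57 uM ketoconazole as 100% inhibition.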

[8] = target: Cytochrome P450 3A4 (Homo sapiens) (UniProt P08684); assay: qHTS Assay for Activators of Cytochrome P450 3A4 (AID 885; active means well fitted curve in the direction sought with a large enough effect; an effect the other way counts as inactive or inconclusive; further: nearly all actives have a fitted effect of over 65% in size); settings: recombinant CYP3A4, Luciferin-PPXE luminescence, 60 min; series mostly up to 57.1 µM
Outline: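 Using 20nM recombinant human CYP3A4 in potassium phosphate (200mM), substrate Luciferin-PPXE at 25uM, luminescent luciferin detection followed a 60-min RT NADPH reaction; data scaled to 57 uM ketoconazole.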

[9] = target: Cytochrome P450 2D6 (Homo sapiens) (UniProt P10635); assay: qHTS Assay for Inhibitors and Substrates of Cytochrome P450 2D6 (AID 891; active means well fitted curve in the direction sought with a large enough effect; an effect the other way counts as inactive or inconclusive; further: potency means the concentration at half of the fitted maximal effect; nearly all actives have a fitted effect of over 60% in size); settings: recombinant CYP2D6, luciferin-ME EGE luminescence; series mostly up to 57.1 µM
Outline: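 Luminescent read-out of luciferin formed by 5 nM human CYP2D6 demethylating 30 uM Luciferin-ME EGE (Km level) over 60 min at room temperature after NADPH regeneration addition. Data normalized to full inhibition by 1.43 uM quinidine.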

[10] = Primary qHTS for small molecule stabilizers of the endoplasmic reticulum resident proteome: Secreted ER Calcium Modulated Protein (SERCaMP) assay (AID 1508630; active means well fitted curve in the direction sought with a large enough effect; an effect the other way counts as inactive or inconclusive; further: on the % scale 0 is the no-effect control and ±100 the full control effect); settings: SH-SY5Y GLuc-SERCaMP (Gaussia luciferase released on ER calcium loss) secretion, thapsigargin, luminescence; series mostly up to 38.4 µM
Outline: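 The SH-SY5Y reporter protocol was run at 3 concentrations up to 38.3 uM (primary) or 11 concentrations (follow-up): 16 h compound, 100 nM thapsigargin for 4 h, then extracellular luciferase luminescence.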

[11] = AP1 Signaling Pathway (AID 357); settings: ME-180 AP-1-bla reporter, EGF-induced, beta-lactamase ratio, 5 h; at 7.69 µM (top of the series) unless noted
Outline: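 A ratiometric CCF4 readout (405 nm excitation; 460 and 530 nm emission) quantified AP-1-driven beta-lactamase in ME-180 cells after 5 h with compound and EC50 EGF; AC50 values were derived for activators and inhibitors.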

[12] = target: 3',5'-cyclic-AMP phosphodiesterase 4B (Homo sapiens) (UniProt Q07343); assay: qHTS Assay for Inhibitors of PDE-IV (AID 607; active means well fitted activation curve with a large enough effect in the main read-out, with a control signal flat, not every such curve was filed as active; further: % of control where 0% means no effect); settings: HEK293 ACTOne CNG channel cells, membrane potential fluorescence; series mostly up to 22.9 µM
Outline: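 Live HEK293 cells with a modified cyclic nucleotide-gated (CNG) channel report intracellular cAMP via membrane-potential dye fluorescence (ex 535/em 590 nm). Endogenous PDE-IV was targeted. Compounds were tested at up to 22.9 uM final; RO 20-1724 100 uM served as control.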

[13] = target: Glucocorticoid receptor (Homo sapiens) (UniProt P04150); assay: GR-GFP Redistribution (AID 450;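 active means compounds whose dose series gives a full or clear partial fitted curve of increased nuclear translocation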; further: potency means the concentration at half of the fitted maximal effect); settings: U2OS GR-GFP nuclear translocation, laser cytometry, 2 h
[14] = target: Cytochrome P450 2C9 (Homo sapiens) (UniProt P11712); assay: qHTS Assay for Inhibitors and Substrates of Cytochrome P450 2C9 (AID 883; active means well fitted curve in the direction sought with a large enough effect; an effect the other way counts as inactive or inconclusive; further: nearly all actives have a fitted effect of over 60% in size; further: potency means the concentration at half of the fitted maximal effect); settings: recombinant CYP2C9, luciferin-H luminescence, 60 min; series mostly up to 57.1 µM
Outline: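 A luminogenic readout tracked human CYP2C9 (10nM) converting deoxyluciferin (100uM, at KM) in 25mM KPO4 during 60 min at 37C with regenerated NADPH. Values normalized to 57uM sulphaphenazole as complete inhibition.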

[15] = target: Cytochrome P450 2C19 (Homo sapiens) (UniProt P33261); assay: qHTS Assay for Inhibitors and Substrates of Cytochrome P450 2C19 (AID 899; active means well fitted curve in the direction sought with a large enough effect; an effect the other way counts as inactive or inconclusive; further: on the % scale 0 is the no-effect control and ±100 the full control effect; nearly all actives have a fitted effect of over 60% in size); settings: recombinant CYP2C19, luciferin-H EGE luminescence; series mostly up to 57.1 µM
Outline: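 NADPH-dependent conversion of Luciferin-H EGE (10uM, at KM) by 5nM enzyme in 50mM KPO4, 60 min at 37C following 10 min compound preincubation. Stopped with luciferin detection buffer; luminescence read after 20 min.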

[16] = qHTS Assay for Identification of Small Molecule Agonists for Hypoxia Response Element Signaling Pathway (AID 914; active means well fitted activation curve with a large enough effect in the signal ratio, with a control signal flat, not every such curve was filed as active; the % refers to the signal ratio; further: % of control where 0% means no effect); settings: ME-180 (cervical carcinoma) HRE-bla reporter, beta-lactamase ratio, CoCl2, 17 h; activation: stronger effect = higher value
Outline: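 A beta-lactamase reporter under hypoxia response element control in ME-180 cells served as the system. Compound titrations plus EC50 CoCl2 ran 17 h at 37 degrees Celsius; AC50 values were fitted from %Activity.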

Sequence of 3',5'-cyclic-AMP phosphodiesterase 4B (Homo sapiens) (Q07343 whole entry, looked up): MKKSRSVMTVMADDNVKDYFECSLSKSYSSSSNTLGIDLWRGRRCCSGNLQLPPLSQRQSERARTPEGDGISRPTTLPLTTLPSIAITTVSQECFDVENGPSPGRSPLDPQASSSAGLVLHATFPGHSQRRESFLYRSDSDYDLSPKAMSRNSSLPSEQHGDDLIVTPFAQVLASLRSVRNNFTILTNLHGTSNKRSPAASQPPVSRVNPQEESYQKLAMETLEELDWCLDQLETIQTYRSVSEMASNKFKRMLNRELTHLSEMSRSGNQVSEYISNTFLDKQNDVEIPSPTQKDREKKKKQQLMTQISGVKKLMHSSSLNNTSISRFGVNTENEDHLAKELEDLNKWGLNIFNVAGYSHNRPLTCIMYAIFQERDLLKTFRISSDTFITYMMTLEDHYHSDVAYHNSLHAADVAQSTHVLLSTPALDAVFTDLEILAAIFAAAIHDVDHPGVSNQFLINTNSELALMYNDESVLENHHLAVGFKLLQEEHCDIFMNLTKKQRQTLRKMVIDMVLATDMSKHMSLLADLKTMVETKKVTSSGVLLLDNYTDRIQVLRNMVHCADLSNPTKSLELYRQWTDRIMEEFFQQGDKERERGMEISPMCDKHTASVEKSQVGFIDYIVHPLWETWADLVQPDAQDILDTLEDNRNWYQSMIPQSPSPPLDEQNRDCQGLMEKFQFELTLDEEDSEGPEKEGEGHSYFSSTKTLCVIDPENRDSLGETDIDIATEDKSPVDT
Sequence of Cytochrome P450 3A4 (Homo sapiens) (P08684 whole entry, looked up): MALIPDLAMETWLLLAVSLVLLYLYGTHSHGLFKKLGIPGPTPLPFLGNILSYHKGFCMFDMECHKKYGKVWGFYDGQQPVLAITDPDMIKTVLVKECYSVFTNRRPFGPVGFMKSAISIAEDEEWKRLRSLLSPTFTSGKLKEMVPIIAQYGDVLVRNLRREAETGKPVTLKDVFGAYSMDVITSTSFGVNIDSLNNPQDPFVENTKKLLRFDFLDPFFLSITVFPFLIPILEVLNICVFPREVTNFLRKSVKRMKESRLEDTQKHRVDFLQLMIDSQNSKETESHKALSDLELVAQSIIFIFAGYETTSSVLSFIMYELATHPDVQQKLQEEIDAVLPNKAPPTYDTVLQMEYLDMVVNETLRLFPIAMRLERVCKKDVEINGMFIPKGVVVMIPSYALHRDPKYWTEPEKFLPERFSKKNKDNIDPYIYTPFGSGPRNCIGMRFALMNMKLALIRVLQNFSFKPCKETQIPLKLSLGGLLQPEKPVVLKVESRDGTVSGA
Sequence of Lysosomal acid glucosylceramidase (Homo sapiens) (P04062 whole entry, looked up): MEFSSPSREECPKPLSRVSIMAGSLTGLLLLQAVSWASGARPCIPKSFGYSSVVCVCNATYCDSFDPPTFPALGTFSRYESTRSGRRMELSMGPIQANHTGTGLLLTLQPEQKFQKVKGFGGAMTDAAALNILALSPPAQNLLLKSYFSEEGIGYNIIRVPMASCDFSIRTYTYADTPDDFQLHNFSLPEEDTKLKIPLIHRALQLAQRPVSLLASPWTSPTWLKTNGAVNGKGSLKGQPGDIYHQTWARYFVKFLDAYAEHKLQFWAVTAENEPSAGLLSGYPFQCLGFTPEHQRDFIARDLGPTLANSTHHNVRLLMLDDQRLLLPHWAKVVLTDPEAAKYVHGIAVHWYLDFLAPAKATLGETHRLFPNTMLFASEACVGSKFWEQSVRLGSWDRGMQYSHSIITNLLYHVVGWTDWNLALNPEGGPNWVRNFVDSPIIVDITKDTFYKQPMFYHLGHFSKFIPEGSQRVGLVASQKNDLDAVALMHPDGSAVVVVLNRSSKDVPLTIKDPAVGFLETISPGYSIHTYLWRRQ
Sequence of Glucocorticoid receptor (Homo sapiens) (P04150 whole entry, looked up, the tested form may be a part): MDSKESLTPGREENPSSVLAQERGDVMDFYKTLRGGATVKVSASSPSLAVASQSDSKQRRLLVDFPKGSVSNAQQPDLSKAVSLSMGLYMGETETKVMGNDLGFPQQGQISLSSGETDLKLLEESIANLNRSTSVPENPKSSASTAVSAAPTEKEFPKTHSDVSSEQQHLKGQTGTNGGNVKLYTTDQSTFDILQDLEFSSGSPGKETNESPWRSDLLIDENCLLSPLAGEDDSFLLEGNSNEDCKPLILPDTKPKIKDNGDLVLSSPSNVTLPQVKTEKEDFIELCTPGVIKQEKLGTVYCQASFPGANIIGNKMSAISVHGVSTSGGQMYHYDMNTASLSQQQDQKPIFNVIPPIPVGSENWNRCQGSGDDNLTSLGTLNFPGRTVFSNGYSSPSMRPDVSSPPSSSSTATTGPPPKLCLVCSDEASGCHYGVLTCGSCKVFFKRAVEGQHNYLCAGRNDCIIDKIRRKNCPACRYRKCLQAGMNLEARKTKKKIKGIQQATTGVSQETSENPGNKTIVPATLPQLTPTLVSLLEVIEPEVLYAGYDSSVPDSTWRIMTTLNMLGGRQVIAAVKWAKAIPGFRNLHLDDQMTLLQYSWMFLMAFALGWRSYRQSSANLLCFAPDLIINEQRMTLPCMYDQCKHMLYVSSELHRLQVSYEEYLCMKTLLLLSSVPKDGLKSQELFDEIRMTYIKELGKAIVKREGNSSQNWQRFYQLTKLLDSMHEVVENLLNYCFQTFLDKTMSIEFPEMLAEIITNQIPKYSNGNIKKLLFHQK
Sequence of Cytochrome P450 1A2 (Homo sapiens) (P05177 whole entry, looked up): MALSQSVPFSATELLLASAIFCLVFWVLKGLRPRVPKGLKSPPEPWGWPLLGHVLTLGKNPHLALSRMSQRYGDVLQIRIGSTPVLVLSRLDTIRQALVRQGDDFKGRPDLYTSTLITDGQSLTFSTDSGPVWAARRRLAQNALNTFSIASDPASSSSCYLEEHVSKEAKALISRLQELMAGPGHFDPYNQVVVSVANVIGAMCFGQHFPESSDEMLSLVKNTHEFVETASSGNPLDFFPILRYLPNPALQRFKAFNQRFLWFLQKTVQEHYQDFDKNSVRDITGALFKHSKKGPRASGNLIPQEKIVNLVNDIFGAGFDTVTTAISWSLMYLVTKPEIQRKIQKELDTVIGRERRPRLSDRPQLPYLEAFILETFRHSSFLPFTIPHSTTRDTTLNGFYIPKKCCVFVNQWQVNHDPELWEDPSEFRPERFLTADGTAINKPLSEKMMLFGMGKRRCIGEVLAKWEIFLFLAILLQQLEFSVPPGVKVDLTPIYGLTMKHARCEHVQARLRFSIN
Sequence of Cytochrome P450 2C9 (Homo sapiens) (P11712 whole entry, looked up): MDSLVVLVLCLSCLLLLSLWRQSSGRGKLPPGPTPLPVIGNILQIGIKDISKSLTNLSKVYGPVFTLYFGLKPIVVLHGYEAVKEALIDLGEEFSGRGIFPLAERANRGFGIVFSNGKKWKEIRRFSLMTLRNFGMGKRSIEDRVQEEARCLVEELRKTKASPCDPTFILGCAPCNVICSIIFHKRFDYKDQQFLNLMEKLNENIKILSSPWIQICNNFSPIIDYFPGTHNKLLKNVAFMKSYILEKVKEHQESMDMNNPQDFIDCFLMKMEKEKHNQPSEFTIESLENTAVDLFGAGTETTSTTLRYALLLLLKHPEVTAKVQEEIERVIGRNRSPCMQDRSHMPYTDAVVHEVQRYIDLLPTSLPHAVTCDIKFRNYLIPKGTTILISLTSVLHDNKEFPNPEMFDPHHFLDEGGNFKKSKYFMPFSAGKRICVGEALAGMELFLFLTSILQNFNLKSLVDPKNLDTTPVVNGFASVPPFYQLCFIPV
Sequence of Cytochrome P450 2D6 (Homo sapiens) (P10635 whole entry, looked up): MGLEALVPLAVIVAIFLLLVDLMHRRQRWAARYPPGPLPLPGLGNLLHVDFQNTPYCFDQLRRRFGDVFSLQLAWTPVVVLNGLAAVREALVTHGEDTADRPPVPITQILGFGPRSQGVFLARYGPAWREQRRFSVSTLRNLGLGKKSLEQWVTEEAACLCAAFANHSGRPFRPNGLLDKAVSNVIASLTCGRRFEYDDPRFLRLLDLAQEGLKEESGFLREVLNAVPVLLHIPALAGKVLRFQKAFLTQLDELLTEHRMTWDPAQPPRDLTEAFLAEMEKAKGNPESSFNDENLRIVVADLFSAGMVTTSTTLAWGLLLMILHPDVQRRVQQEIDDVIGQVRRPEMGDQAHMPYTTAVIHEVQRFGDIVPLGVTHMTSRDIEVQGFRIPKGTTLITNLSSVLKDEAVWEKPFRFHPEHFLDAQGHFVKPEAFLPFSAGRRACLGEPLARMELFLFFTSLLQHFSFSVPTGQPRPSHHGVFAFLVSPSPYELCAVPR
Sequence of Cytochrome P450 2C19 (Homo sapiens) (P33261 whole entry, looked up): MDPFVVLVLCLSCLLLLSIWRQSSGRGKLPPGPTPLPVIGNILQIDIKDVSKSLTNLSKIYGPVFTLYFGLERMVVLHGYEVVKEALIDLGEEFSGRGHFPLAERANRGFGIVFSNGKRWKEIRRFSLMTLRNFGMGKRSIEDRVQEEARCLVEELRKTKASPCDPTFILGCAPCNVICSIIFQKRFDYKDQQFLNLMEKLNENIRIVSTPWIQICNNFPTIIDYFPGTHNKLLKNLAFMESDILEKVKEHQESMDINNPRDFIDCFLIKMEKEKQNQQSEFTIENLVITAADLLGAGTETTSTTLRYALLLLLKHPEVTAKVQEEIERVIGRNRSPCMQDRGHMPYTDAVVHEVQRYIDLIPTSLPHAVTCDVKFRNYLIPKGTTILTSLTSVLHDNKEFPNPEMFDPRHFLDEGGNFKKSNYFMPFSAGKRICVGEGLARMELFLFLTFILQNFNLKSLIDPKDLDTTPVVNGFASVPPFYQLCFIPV

Structure (SMILES)	Potency [1] [µM]	Potency [2]	activity change, negative = inhibition [3] [%]	activity, negative = inhibition [4] [%]	Potency [5] [µM]	Potency [6]	Potency [7]	Potency [8]	Potency [9]	outcome [10]	activity change, negative = inhibition [11] [%]	Potency [12]	Potency [13] [µM]	Potency [14]	Potency [15]	activation [16] [%]
O=S(=O)(c1ccccc1)N1CCC[C@@]2(CCN(C(c3ccccc3)c3ccccc3)C2)C1	> 11.4	inactive	-29.6	13.8	> 46	inactive	3.16 µM (active)	inactive	0.631 µM (active)	inactive	–	–	–	–	–	–
CC(=O)N1CCC2(CCN(Cc3ccc(C#N)cc3)CC2)CC1	> 11.4	–	–	6.19	> 46	inactive	–	–	–	inactive	-3.09	inactive	–	–	–	–
COc1ncc2nc(C)c(=O)n(CCC#N)c2n1	> 11.4	15.8 µM (active)	-6.19	-5.09	> 46	inactive	–	–	–	inactive	–	inactive	> 9.22	inactive	inactive	7.94
COc1ccc(C(=O)N2CCC3(CCCN(c4ccncc4)C3)CC2)cc1	> 11.4	–	–	8.4	> 46	inactive	–	–	–	inactive	7.18	inactive	–	–	–	–
COCCn1c(=O)c(-c2ccc(OC)cc2)nc2cnc(Oc3cccc(Cl)c3)nc21	> 11.4	6.31 µM (active)	-0.562	21.8	> 46	inactive	–	inactive	–	inactive	–	inactive	> 9.22	0.631 µM (active)	–	–
Cc1noc(C)c1C(=O)N1CCC2(CC1)CCN(C(c1ccccc1)c1ccccc1)CC2	> 11.4	–	–	10.1	> 46	inactive	–	–	–	inactive	-6.81	–	–	–	–	-2.4
O=C(c1cnccn1)N1CCC2(CC1)CN(Cc1ccccc1)C2	> 11.4	–	–	2.48	> 46	inactive	–	–	–	inactive	-15.8	inactive	–	–	–	6.71
O=C(Oc1ccccc1)N1CCC2(CCCN(c3cccc(-c4ccccc4)c3)C2)CC1	> 11.4	inactive	-27.7	2.68	> 46	inactive	–	inactive	–	inactive	–	inactive	–	–	–	–
